# From the supplement of paper PMC6089552
# Where “and” joins values, the source holds several entries; their conditions need not be identical. Identical values can stand only once. Among all 3,200 compounds or so, about 300 (9.4%) showed activity. For the sample, actives were picked, then their nearest neighbours and some compounds at random. A number with no mark means an inactive call.
# System: A673/TR/shEF
# Experiment: cell viability (LOESS-normalised, relative to median of negative controls) (log2 ratio); higher = more viable cells (less compound effect), active = hit call of the paper (over 3 MAD below the median)
# Conditions: treatment time: 72 h
# Method in brief: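 Viability of A673/TR/shEF Ewing sarcoma cells was determined by CellTiter-Glo luminescence. The cells, at 1,500 per well in 384-well plates, were grown with or without doxycycline from 24 h before compound addition to switch on EWS-FLI1 shRNA knockdown, then exposed for three days to library compounds at two or more concentrations or to DMSO controls. Signals were LOESS-corrected plate by plate, normalised to the negative-control median and log2-transformed.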
# [1] = 0.25 µM, library screen: screen1, EWS-FLI1 expression: high (no doxycycline)
# [2] = 0.25 µM, library screen: screen1, EWS-FLI1 expression: low (doxycycline-induced shRNA knockdown)
# [3] = 2.5 µM, library screen: screen1, EWS-FLI1 expression: high (no doxycycline)
# [4] = 2.5 µM, library screen: screen1, EWS-FLI1 expression: low (doxycycline-induced shRNA knockdown)
# [5] = 0.25 µM, library screen: screen2, EWS-FLI1 expression: high (no doxycycline)
# [6] = 0.25 µM, library screen: screen2, EWS-FLI1 expression: low (doxycycline-induced shRNA knockdown)
# [7] = 2.5 µM, library screen: screen2, EWS-FLI1 expression: high (no doxycycline)
# [8] = 2.5 µM, library screen: screen2, EWS-FLI1 expression: low (doxycycline-induced shRNA knockdown)
compound,measurement,setting,value
CC(C)=CCC/C(C)=C/CC/C(C)=C/CO,cell viability (log2),[1],0.153
same,cell viability (log2),[2],0.0866
same,cell viability (log2),[3],0.208
same,cell viability (log2),[4],0.106
CC1(C)COC(CC(=O)O)CN1 (configuration not stated),cell viability (log2),[1],0.11
same,cell viability (log2),[2],0.00312
same,cell viability (log2),[3],0.108
same,cell viability (log2),[4],0.0408
O=c1c(-c2ccc(O)cc2)coc2cc(O)ccc12,cell viability (log2),"0.025 µM, library screen: screen1, EWS-FLI1 expression: high (no doxycycline)",-0.0377
same,cell viability (log2),"0.025 µM, library screen: screen1, EWS-FLI1 expression: low (doxycycline-induced shRNA knockdown)",-0.0297
same,cell viability (log2),"0.103 µM, library screen: screen3, EWS-FLI1 expression: high (no doxycycline)",0.0817
same,cell viability (log2),"0.103 µM, library screen: screen3, EWS-FLI1 expression: low (doxycycline-induced shRNA knockdown)",0.0853
same,cell viability (log2),[1],0.184
same,cell viability (log2),[2],0.0911
same,cell viability (log2),[5],0.184
same,cell viability (log2),[6],0.099
same,cell viability (log2),"0.308 µM, library screen: screen3, EWS-FLI1 expression: high (no doxycycline)",0.12
same,cell viability (log2),"0.308 µM, library screen: screen3, EWS-FLI1 expression: low (doxycycline-induced shRNA knockdown)",0.0897
same,cell viability (log2),"0.926 µM, library screen: screen3, EWS-FLI1 expression: high (no doxycycline)",0.0631
same,cell viability (log2),"0.926 µM, library screen: screen3, EWS-FLI1 expression: low (doxycycline-induced shRNA knockdown)",0.0867
same,cell viability (log2),[3],0.11
same,cell viability (log2),[4],0.0867
same,cell viability (log2),[7],0.118
same,cell viability (log2),[8],0.117
same,cell viability (log2),"2.8 µM, library screen: screen3, EWS-FLI1 expression: high (no doxycycline)",0.137
same,cell viability (log2),"2.8 µM, library screen: screen3, EWS-FLI1 expression: low (doxycycline-induced shRNA knockdown)",0.123
same,cell viability (log2),"8.3 µM, library screen: screen3, EWS-FLI1 expression: high (no doxycycline)",0.161
same,cell viability (log2),"8.3 µM, library screen: screen3, EWS-FLI1 expression: low (doxycycline-induced shRNA knockdown)",0.0904
same,cell viability (log2),"25 µM, library screen: screen1, EWS-FLI1 expression: high (no doxycycline)",0.0121
same,cell viability (log2),"25 µM, library screen: screen1, EWS-FLI1 expression: low (doxycycline-induced shRNA knockdown)",0.0753
same,cell viability (log2),"25 µM, library screen: screen3, EWS-FLI1 expression: high (no doxycycline)",0.114
same,cell viability (log2),"25 µM, library screen: screen3, EWS-FLI1 expression: low (doxycycline-induced shRNA knockdown)",0.0782
COc1ccc(-c2coc3cc(O)ccc3c2=O)cc1,cell viability (log2),[1],-0.6 (active)
same,cell viability (log2),[2],0.0672
same,cell viability (log2),[3],0.234
same,cell viability (log2),[4],0.103
COc1ccc(-c2coc3cc(OC)ccc3c2=O)cc1,cell viability (log2),[1],0.121
same,cell viability (log2),[2],0.0353
same,cell viability (log2),[3],0.128
same,cell viability (log2),[4],0.0908
CCCCC(CC)CN=C(N)NC(N)=NCCCCCCN=C(N)NC(N)=NCC(CC)CCCC (configuration not stated),cell viability (log2),[1],0.103 and 0.0973
same,cell viability (log2),[2],0.044 and 0.0691
same,cell viability (log2),[3],0.127 and 0.022
same,cell viability (log2),[4],0.0795 and 0.0454
CC(=O)O[C@H]1C[C@@H](OC(C)=O)C(C)(C)C2C[C@@H](OC(C)=O)[C@@]3(C)C4=CC(=O)O[C@@H](c5ccoc5)[C@]4(C)CCC3[C@]21C (some centres not stated),cell viability (log2),[1],0.0506
same,cell viability (log2),[2],0.0595
same,cell viability (log2),[3],-0.853 (active)
same,cell viability (log2),[4],-0.345 (active)
COc1c2c(cc3ccoc13)C(=O)[C@H]1c3cc4c(cc3OC[C@H]1O2)OCO4,cell viability (log2),[1],0.0834
same,cell viability (log2),[2],0.0158
same,cell viability (log2),[3],0.0793
same,cell viability (log2),[4],-0.0539
CSc1nc(N)c2ncn(C3OC(COP(=O)(O)OP(=O)(O)O)C(O)C3O)c2n1 (configuration not stated),cell viability (log2),[5],0.0889
same,cell viability (log2),[6],0.0973
same,cell viability (log2),[7],0.157
same,cell viability (log2),[8],0.0918
COc1c(CC(=O)c2cc3c(cc2O)OC(C)(C)C(O)C3)ccc2c1C=CC(C)(C)O2 (configuration not stated),cell viability (log2),[1],0.0608
same,cell viability (log2),[2],-0.00504
same,cell viability (log2),[3],0.0765
same,cell viability (log2),[4],0.0703
CC(=O)c1c(O)c(C)c(O)c2c1oc1c(C(C)=O)c(O)c(C)c(O)c12,cell viability (log2),[1],0.0278
same,cell viability (log2),[2],-0.0408
same,cell viability (log2),[3],0.0533
same,cell viability (log2),[4],0.172
CC(C)=CCc1c(O)c(C(=O)CC(C)C)c2oc(=O)cc(-c3ccccc3)c2c1O,cell viability (log2),[1],0.0516
same,cell viability (log2),[2],0.00347
same,cell viability (log2),[3],0.107
same,cell viability (log2),[4],0.0124
COc1cccc(N2C(=O)C(=Cc3cccc(O)c3)SC2=S)c1,cell viability (log2),[1],0.113
same,cell viability (log2),[2],0.0758
same,cell viability (log2),[3],0.133
same,cell viability (log2),[4],0.182
C[C@@H]1CC[C@@]23CCC4(C)[C@@](C=CC5[C@@]6(C)CCC(=O)C(C)(C)C6CC[C@]54C)(OC2=O)C3[C@H]1C (some centres not stated),cell viability (log2),[1],0.12
same,cell viability (log2),[2],0.0225
same,cell viability (log2),[3],0.0629
same,cell viability (log2),[4],0.0141
COc1cc2c(cc1OC)[C@@H]1C(=O)c3c(cc4c(c3O)C=CC(C)(C)O4)O[C@@H]1CO2,cell viability (log2),[1],-0.0181
same,cell viability (log2),[2],-0.000972
same,cell viability (log2),[3],-0.392 (active)
same,cell viability (log2),[4],-0.0174
COC(=O)C1=C(C)N=C2SCCC(=O)N2C1c1ccc(OC)cc1 (configuration not stated),cell viability (log2),[1],0.0178
same,cell viability (log2),[2],0.0759
same,cell viability (log2),[3],0.0162
same,cell viability (log2),[4],0.0699
COc1ccc2c(c1)O[C@@H]1COc3cc(OC)c(OC)cc3[C@@H]1C2=O,cell viability (log2),[1],-0.0338
same,cell viability (log2),[2],0.0823
same,cell viability (log2),[3],-0.0122
same,cell viability (log2),[4],-0.0233
CCOC(=O)c1oc2c(OC)c(O)cc(O)c2c(=O)c1-c1cc(OC)c(OC)c(OC)c1,cell viability (log2),[1],0.036
same,cell viability (log2),[2],0.0305
same,cell viability (log2),[3],-0.00359
same,cell viability (log2),[4],-0.108
